Assay results published in article PMC5700166.

Legend:
[1] = molecular target: T1, GST-Nv-NF-kB (Ser allele) (Nematostella vectensis, UniProt A7UNT2 2-411); test: protein-binding microarray (PBM); PBM: ~300 nM protein, 6 mM HEPES pH 7.8, 80 mM KCl, 0.5 mM EDTA, 0.5 mM EGTA, 6% glycerol, 35 ng/ul poly-dIdC, 1% milk, 1 h, room temperature; Ap Aiptasia and Nv Nematostella (sea anemones) / Co Capsaspora / Aq Amphimedon (sponge) / Dm Drosophila / Hu human; RHD is the Rel homology domain; high values mean tight binding; settings: dsDNA, one strand shown
T1 sequence: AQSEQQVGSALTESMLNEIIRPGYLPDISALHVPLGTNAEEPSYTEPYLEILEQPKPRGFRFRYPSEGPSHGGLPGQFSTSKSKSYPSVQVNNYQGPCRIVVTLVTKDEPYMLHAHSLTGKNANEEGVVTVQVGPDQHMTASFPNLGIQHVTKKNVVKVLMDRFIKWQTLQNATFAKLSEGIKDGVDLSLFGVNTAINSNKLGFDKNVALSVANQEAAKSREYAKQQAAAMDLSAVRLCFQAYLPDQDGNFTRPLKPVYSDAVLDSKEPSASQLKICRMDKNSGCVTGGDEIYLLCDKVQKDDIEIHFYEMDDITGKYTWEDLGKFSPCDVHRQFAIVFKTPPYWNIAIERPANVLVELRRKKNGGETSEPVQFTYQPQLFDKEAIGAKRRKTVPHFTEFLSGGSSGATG

GST-Hu-p50 = GST-Hu-p50 (Homo sapiens, UniProt P19838 7-356); test: as above; settings: dsDNA, one strand shown
Sequence of GST-Hu-p50 (P19838 7-356): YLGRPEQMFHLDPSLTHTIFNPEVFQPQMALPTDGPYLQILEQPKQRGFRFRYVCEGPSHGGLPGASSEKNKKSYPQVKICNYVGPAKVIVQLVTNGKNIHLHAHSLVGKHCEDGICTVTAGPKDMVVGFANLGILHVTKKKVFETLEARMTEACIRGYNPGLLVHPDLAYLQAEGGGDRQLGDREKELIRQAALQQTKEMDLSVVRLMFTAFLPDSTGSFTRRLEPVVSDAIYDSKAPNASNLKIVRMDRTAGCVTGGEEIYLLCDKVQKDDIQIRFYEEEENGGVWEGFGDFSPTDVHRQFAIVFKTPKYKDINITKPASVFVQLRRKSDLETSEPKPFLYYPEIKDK

Row | Sequence | binding signal [1] | binding signal (GST-Hu-p50)
1 | CCGATTAACATCAGGAATATTCCTGATGTTAATCGGGTCTTGATTCGCTTGACGCTGCTG | 1.09 z-score | 1.36 z-score
2 | CCGATTAACATCAGGGAATATTATGATGTTAATCGGGTCTTGATTCGCTTGACGCTGCTG | 5.41 z-score | 3.86 z-score
3 | CCGATTAACATCAGGGAGATACCTGATGTTAATCGGGTCTTGATTCGCTTGACGCTGCTG | 1.75 z-score | 3.08 z-score
4 | CCGATTAACATCAACTGGGAAAATGATGTTAATCGGGTCTTGATTCGCTTGACGCTGCTG | 4.25 z-score | 2 z-score
5 | CCGATTAACATCATGGAGGGAGGTGATGTTAATCGGGTCTTGATTCGCTTGACGCTGCTG | 1.02 z-score | 1.63 z-score
6 | CCGATTAACATCAGGGGTAAAACTGATGTTAATCGGGTCTTGATTCGCTTGACGCTGCTG | 3.62 z-score | 3.28 z-score
7 | CCGATTAACATCAGGGGACGGGATGATGTTAATCGGGTCTTGATTCGCTTGACGCTGCTG | 3.93 z-score | 3.73 z-score
8 | CCGATTAACATCAGGATCTCCCCTGATGTTAATCGGGTCTTGATTCGCTTGACGCTGCTG | 5.15 z-score | 4.48 z-score
9 | CCGATTAACATCAAGGATTCCCGTGATGTTAATCGGGTCTTGATTCGCTTGACGCTGCTG | 2.82 z-score | 2.13 z-score
10 | CCGATTAACATCATTGGGAAAAATGATGTTAATCGGGTCTTGATTCGCTTGACGCTGCTG | 3.58 z-score | 2.4 z-score
11 | CCGATTAACATCAGGAAATTTCCTGATGTTAATCGGGTCTTGATTCGCTTGACGCTGCTG | 2.16 z-score | 2.5 z-score
12 | CCGATTAACATCAGGAACTACCCTGATGTTAATCGGGTCTTGATTCGCTTGACGCTGCTG | 2.02 z-score | 2.58 z-score
